Experimental data published in ChEMBL document CHEMBL3988442, “University of Dundee, Small-Polar-MMV Screening Library” (2021).
The whole screen tested about 48,000 compounds, of which about 13,000 (27%) showed an effect of 50% or more. Some of the results follow.

Test system: Wolbachia pipientis
Assay: Anti-Wolbachia Cell-Based Screen
Type: functional
Set-up: scale not given: in the data most compounds retested in dose-response had high values
Conditions: 5 µM

Row | Structure (SMILES) | Percent Effect [%]
1 | CCNc1nc2c(s1)C(=O)CN(C(=O)NCc1ccccc1)C2 | 105.7
2 | CN(C)CCn1ccnc1C1CCN(C(=O)CCc2cccnc2)CC1 | -5.205
3 | Cc1nc(CCCNC(=O)C2CC(=O)N(C3CC3)C2)sc1C (stereo not drawn) | 0.5008
4 | O=C(CCCOc1cccc(F)c1)N1CCCC(n2cccn2)C1 (stereo not drawn) | 116.5
5 | O=C(Cc1cccnc1)N1CCC2(CC1)CCN(C1CCOCC1)CC2.O=C(O)C(F)(F)F.O=C(O)C(F)(F)F | 1.334
6 | COc1cc(N2CC[C@@H]3O[C@@H](c4ccnc(C)n4)C[C@H]3C2)ncn1 | -12.7
7 | Cc1c[nH]c(CN2CCCCC2CCn2ccnc2C)c(C)c1=O (stereo not drawn) | -47.12
8 | CCn1cnnc1CNC(=O)c1cc(Cl)ccc1OC | 2.71
9 | COC(=O)NCCC(=O)NC(c1ccc(Cl)cc1)C(F)(F)F (stereo not drawn) | -2.05
10 | CCN(CC)Cc1ccccc1NCc1c(C)noc1C | -28.25
11 | CN1CCCN(c2cnn(Cc3ccc(C(C)(C)C)cc3)c(=O)c2)CC1 | 10.83
12 | N#Cc1cc(F)ccc1NCc1ccc(Cn2cncn2)cc1 | 1.669
13 | CC(c1cc(F)ccc1F)N1CCN(C(=O)c2ccc(=O)[nH]c2)CC1 (stereo not drawn) | -31.75
14 | CN1CCOC(c2cncc(CCC(N)=O)n2)C1 (stereo not drawn) | 120.9
15 | CCNC(=O)NC(=O)CNC(C)(C)c1ccc2c(c1)OCCO2 | 126.2
16 | COc1cccc(CNC(=O)c2ccccc2-n2cnc(CN)c2)c1 | 113.9
17 | Cc1ncsc1CCn1ccnc1-c1cc2n(n1)CCCNC2 | -9.491
18 | CC(=O)N1CCC(c2nccnc2CNC(=O)c2cc[nH]n2)CC1 | 109.1
19 | CCC(CNC(=O)c1c(C)nn(C)c1OC)Oc1ccccc1 (stereo not drawn) | -1.987
20 | CC(=O)N1CC(=O)N(c2cnn(C)c2)CC12CCN(Cc1ccco1)C2 (stereo not drawn) | 98.22
21 | O=C1O[C@@H]2CN(Cc3ccccn3)C[C@@H]2N1CCCc1ccc(F)cc1 | 2.234
22 | Cc1ccc(C(=O)NCC2CCCCO2)c(=O)[nH]1 (stereo not drawn) | 8.158
23 | O=c1[nH]c(=O)n(CC(O)c2ccccc2Cl)cc1Cl (stereo not drawn) | -2.887
24 | Cc1cc(N2C[C@H](NC(=O)C3(C#N)CCOCC3)[C@@H](C(C)C)C2)ccn1 | 95.25
25 | Cc1cccc(N2CCCC3(C2)CN(c2nncs2)CCO3)c1 (stereo not drawn) | -21.39

Row | Structure (SMILES) | Percent Effect [%]
26 | CCn1nccc1CN(C)c1[nH]cnc2nc(C)nc1-2 | 80.56
27 | Cc1ccc(N2CCC3(CC2)CC(OCC(C)C)C3)nn1.O=C(O)C(F)(F)F | -76.25
28 | COc1ccc(Cc2noc(-c3ccc(NC(C)CO)nc3)n2)cc1 (stereo not drawn) | 5.885
29 | CC(=O)Nc1ccc(S(=O)(=O)Nc2c(F)cccc2F)cc1 | 12.85
30 | O=C(c1ccncc1)N1C[C@@H]2CC[C@H](C1)N(C(=O)C1CCCC1)C2 | 23.43
31 | COCCN1CC(C(=O)N(C)Cc2ccc(Cl)s2)CC1=O (stereo not drawn) | 25.53
32 | CCc1nc(C2CCCN(c3nccc(C)n3)C2)no1 (stereo not drawn) | -0.3429
33 | Cn1cc(CN2CCCC(CCc3ccc(F)cc3)C2)cn1 (stereo not drawn) | 5.496
34 | CN(C)CCOCC1CN(C(=O)N2CCCC2)Cc2ccnn2C1.O=C(O)C(F)(F)F.O=C(O)C(F)(F)F (stereo not drawn) | -8.834
35 | Cc1cccc(CN2C[C@@H]3CC[C@H](C2)N(Cc2c(C)noc2C)C3=O)n1 | -29.28
36 | CC(Cn1ccnc1)NC(=O)NCCc1ccccn1 (stereo not drawn) | -12.71
37 | O=C(O)CC(O)(CC(=O)O)C(=O)O.c1ccc([C@@H]2CN(Cc3cccnc3)C[C@H]2c2cc[nH]n2)cc1 | 104
38 | O=C(O)C(F)(F)F.O=C1NC2(CCN(C(=O)c3ccccc3)CC2)CC1c1cccnc1 (stereo not drawn) | -9.682
39 | O=C(CNC(=O)C1CC1)NCC1CCCC1 | -13.86
40 | Cc1noc(CCCC(=O)NC(C)c2nnc3n2CCCCC3)n1 (stereo not drawn) | -8.198
41 | Cc1ccc(C(=O)NCCC2CN(c3cnn(C)c(=O)c3)CCO2)s1 (stereo not drawn) | 76.89
42 | CC(C)(C)CC(=O)N1CCC(n2cc(C3(O)CCCC3)nn2)CC1 | 20.32
43 | Cc1ccc(CNCc2nnc3n2CCCC3C(F)(F)F)s1 (stereo not drawn) | -0.9896
44 | Cc1n[nH]c(C)c1C1CCCN1C(=O)CNC(=O)C(C)(C)C (stereo not drawn) | 1.097
45 | CS(=O)(=O)NCCC1CCCN(Cc2ccccc2F)C1 (stereo not drawn) | -31.18
46 | Cc1cnn(C2CCCN(C(=O)CCCc3ccccn3)C2)c1 (stereo not drawn) | 102.3
47 | CCN(Cc1nc2c(cnn2C)c(=O)[nH]1)c1ccc(OC)c(OC)c1 | 11.95
48 | O=C(O)C(F)(F)F.O=C(c1cnccn1)N1CCCC2(CCN(Cc3ccc(F)cc3)C2)C1 (stereo not drawn) | 8.086
49 | CC(C)C1CN(S(=O)(=O)N(C)C)CCCN1Cc1ccc(F)cc1 (stereo not drawn) | 3.4
50 | CN(C)c1ccc(C(=O)N2C[C@@H](CN3CCCCC3)[C@@H](CO)C2)cc1 | -5.628

Row | Structure (SMILES) | Percent Effect [%]
51 | CN1CCN(CCc2ncnn2-c2ccc3c(c2)OCO3)CC1 | -0.8313
52 | CC(C)[C@H]1CN(S(C)(=O)=O)C[C@@H]1NC(=O)c1ccnc(N)c1 | -108.5
53 | COc1cc(NC(=O)N(C)C(C2CC2)C2CC2)ncn1 | -1.888
54 | CC(NC(=O)C1CC1)c1cc(O)nc(-c2cccnc2)n1 (stereo not drawn) | 92.57
55 | Cc1noc(CN2CC(=O)N(C)c3ccccc3C2=O)n1 | 12.92
56 | O=C(NC1CC1)C1CCc2nnc(-c3cccc(C(F)(F)F)c3)n21 (stereo not drawn) | 107.7
57 | CCOCC(=O)N1CCc2c(CN(C)C)nn(C(C)C)c2C1.O=C(O)C(F)(F)F | -22.21
58 | O=C(c1cccnc1O)N(Cc1ccsc1)CC1CCCO1 (stereo not drawn) | -13.31
59 | Cc1ccc(C)c(C(NC(=O)C(C)(C)C)c2cccnc2)c1 (stereo not drawn) | 4.189
60 | CN(Cc1cc(C2CC2)on1)C(=O)C(c1cccnc1)N1CCCC1 (stereo not drawn) | -7.414
61 | O=C(c1cc(F)cc(Cl)c1)N1C[C@@H]2CC[C@H](C1)N(Cc1ccccc1)C2 | 106.3
62 | Cl.Cl.OC(CN1CCN(Cc2cc(F)ccc2F)CC1)C1CC1 (stereo not drawn) | -0.1352
63 | Cc1ccc(CNc2cnn(CC(F)F)c2)cc1C | -20.79
64 | CN(Cc1ccco1)C(=O)CN1C(=O)c2ccccc2C1=O | 72.08
65 | O=C(c1nc(Cc2c[nH]c3ccccc23)no1)N1CCOCC1 | 109.7
66 | COCCN(Cc1ccc(F)cc1Cl)C(=O)c1ccncc1 | -4.791
67 | Cc1nc(CC(=O)N2CCN(c3ccc(N(C)C)cc3)CC2)cs1 | -7.561
68 | CN1CCN(c2ccc(NS(=O)(=O)c3ccc(Cl)s3)cc2C(=O)O)CC1 | 118.1
69 | CCCC(C(=O)NC1CCN(S(C)(=O)=O)CC1)c1ccccc1 (stereo not drawn) | -7.418
70 | Cc1noc(-c2ccc(N3CCC(C(=O)N4CCCC4)CC3)nc2)n1 | -5.391
71 | CN(CCC(O)c1ccccc1)c1cc(N2CCOCC2)ncn1 (stereo not drawn) | 3.711
72 | COCCN1C(=O)CCC12CCCN(c1ncc(F)cn1)CC2 (stereo not drawn) | -9.893
73 | CC1CCCCN1CCNC(=O)NCc1ccc(C#N)cc1F (stereo not drawn) | 4.831
74 | COCCN1CCC2(CC1)CC(OCC1CC1)c1ccc(C)cc12 (stereo not drawn) | -29.1
75 | CC(C)n1cnnc1CN(C)Cc1ccc(CO)o1 | -7.369

Row | Structure (SMILES) | Percent Effect [%]
76 | O=C(C1CCOC1)N1CCC2(CC1)Cc1ccccc1CNC2=O (stereo not drawn) | -36.36
77 | Cc1cccc(NC(=O)N2CCN(Cc3nnc(C(C)C)o3)CC2)c1 | -19.75
78 | NC(=O)N1CC(OCc2cccc3ccccc23)C1 | -8.487
79 | O=C(Nc1ccc2ncsc2c1)N1CCCN([C@H]2COC[C@@H]2O)CC1 | -6.319
80 | CN(C)c1ccc(-c2cc(=O)n3c(n2)CCCCC3)cc1 | 163.6
81 | CCn1ncc(CN2CCN(C(=O)Cn3cc(Br)c(C)n3)CC2)c1C | 124.7
82 | Cc1noc(C)c1CNC(=O)c1ccc(NC2CC2)nc1 | 4.161
83 | Cn1cc(CN2CC[C@H]3O[C@@H](COCc4cccnc4)CC[C@H]32)cn1.O=C(O)C(F)(F)F.O=C(O)C(F)(F)F | -19.84
84 | N[C@H]1CN(S(=O)(=O)N2CCCC2)C[C@@H]1c1ccccc1 | -9.902
85 | Cc1cc(C)n(CCC2CC(=O)Nc3cc(O)c(C)cc32)n1 (stereo not drawn) | -2.617
86 | COCCn1cc(-c2cc(C(=O)N3CCCC3)c3ccccn23)nc1C | -3.651
87 | N#Cc1cn(C2CC2)c(=O)n(Cc2ncc(-c3cccs3)o2)c1=O | 18.42
88 | Cc1ccc2c(c1)c(CNC(=O)C1CCN(CC(N)=O)CC1)nn2C | 11.07
89 | Cc1cnc(NCc2cnn(C)c2)nc1-c1cnn(C)c1 | 107.4
90 | COC(=O)CCNC(=O)c1coc(COc2ccc(F)cc2)n1 | -5.567
91 | CN(Cc1cccnc1)C1COC2(CCN(Cc3nccs3)CC2)C1.O=C(O)C(F)(F)F.O=C(O)C(F)(F)F.O=C(O)C(F)(F)F (stereo not drawn) | 111.1
92 | Cc1nc2c(c(NCCc3nccs3)n1)CCN(CC1CC1)CC2 | 100.8
93 | CSCCC(NC(=O)c1ccc2ccccc2n1)C(=O)NC(C)C (stereo not drawn) | 0.7963
94 | COc1ccccc1C(C)CC(=O)N1CC[C@H](O)C1 (stereo partly drawn) | 18.86
95 | O=C(CC1COCCN1)NCCc1noc(-c2ccccc2)n1 (stereo not drawn) | -6.645
96 | CN1CCCN(C(=O)c2ccnn2-c2ccc3ccccn23)CC1.O=C(O)C(F)(F)F | 83.85
97 | CNC(=O)c1cc2c(nc1N(C)C)CCN(c1ncc(F)cn1)CC2.O=C(O)C(F)(F)F | 86.67
98 | CN1CCC(N2CCC(CN(Cc3ccncc3)C3CCC3)CC2)CC1 | 7.68
